# Source: publication PMC7862700, “An all-to-all approach to the identification of sequence-specific readers for epigenetic DNA modifications on cytosine”
# Key:
# Experiment in all cases: DAPPL (digital affinity profiling via proximity ligation, sequencing); 10 mM Tris-HCl pH 7.5, 50 mM NaCl, 1 mM DTT, 4% glycerol, room temperature, 30 min; GST-TFs on glutathione beads, 16-mer random dsDNA library, 0.1% formaldehyde crosslink after washing; high values mean tight binding
# [1] = target: T1, FLI1 (Homo sapiens, UniProt Q01543 1-452); conditions: protein: recombinant; tags: N-terminal GST; dsDNA, one strand shown
# T1 sequence: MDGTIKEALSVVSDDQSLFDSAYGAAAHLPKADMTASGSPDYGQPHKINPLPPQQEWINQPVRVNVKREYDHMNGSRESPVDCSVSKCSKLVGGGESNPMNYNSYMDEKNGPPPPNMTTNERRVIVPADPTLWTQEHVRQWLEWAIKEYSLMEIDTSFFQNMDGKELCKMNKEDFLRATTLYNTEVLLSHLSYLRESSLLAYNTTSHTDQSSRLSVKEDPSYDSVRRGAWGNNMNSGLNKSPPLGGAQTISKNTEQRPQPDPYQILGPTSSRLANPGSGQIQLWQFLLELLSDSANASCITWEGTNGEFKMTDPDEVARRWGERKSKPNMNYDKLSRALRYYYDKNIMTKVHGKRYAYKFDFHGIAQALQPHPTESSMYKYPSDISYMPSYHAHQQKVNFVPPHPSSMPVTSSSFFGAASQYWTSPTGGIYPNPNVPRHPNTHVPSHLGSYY
# Summary of the method: (§1)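 Binding signal is defined as a hexamer's read frequency for one factor over its frequency for the tag-only sample. To obtain reads, GST-fused human transcription factors were expressed in yeast, captured on glutathione beads, barcoded with DNA and pooled with that sample. Pools met 200 nmole of a 16-mer random double-stranded DNA library in Tris/NaCl/DTT/glycerol buffer for 30 min at room temperature before washing, 0.1% formaldehyde crosslinking, proximity ligation (BsaI/T4 ligase, 1 h, 37 °C), PCR and Illumina NextSeq500 sequencing.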
# [2] = target: T2, ELK1 (Homo sapiens, UniProt P19419 1-428); conditions: protein: recombinant; tags: N-terminal GST; dsDNA, one strand shown
# T2 sequence: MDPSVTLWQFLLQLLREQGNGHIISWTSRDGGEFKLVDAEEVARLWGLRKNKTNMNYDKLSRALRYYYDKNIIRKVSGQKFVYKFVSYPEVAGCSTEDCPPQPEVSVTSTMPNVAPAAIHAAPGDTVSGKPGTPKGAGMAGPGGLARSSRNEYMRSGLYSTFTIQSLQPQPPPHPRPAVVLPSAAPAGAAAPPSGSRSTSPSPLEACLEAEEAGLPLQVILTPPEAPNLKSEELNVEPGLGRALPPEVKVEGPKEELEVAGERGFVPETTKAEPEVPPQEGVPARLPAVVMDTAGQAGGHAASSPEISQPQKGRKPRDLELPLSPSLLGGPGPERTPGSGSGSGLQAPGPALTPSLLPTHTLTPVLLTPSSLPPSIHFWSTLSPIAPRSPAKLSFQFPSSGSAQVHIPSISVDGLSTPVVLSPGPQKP
# Summary of the method: as §1
# [3] = target: T3, GABPA (Homo sapiens, UniProt Q06546 1-454); conditions: protein: recombinant; tags: N-terminal GST; dsDNA, one strand shown
# T3 sequence: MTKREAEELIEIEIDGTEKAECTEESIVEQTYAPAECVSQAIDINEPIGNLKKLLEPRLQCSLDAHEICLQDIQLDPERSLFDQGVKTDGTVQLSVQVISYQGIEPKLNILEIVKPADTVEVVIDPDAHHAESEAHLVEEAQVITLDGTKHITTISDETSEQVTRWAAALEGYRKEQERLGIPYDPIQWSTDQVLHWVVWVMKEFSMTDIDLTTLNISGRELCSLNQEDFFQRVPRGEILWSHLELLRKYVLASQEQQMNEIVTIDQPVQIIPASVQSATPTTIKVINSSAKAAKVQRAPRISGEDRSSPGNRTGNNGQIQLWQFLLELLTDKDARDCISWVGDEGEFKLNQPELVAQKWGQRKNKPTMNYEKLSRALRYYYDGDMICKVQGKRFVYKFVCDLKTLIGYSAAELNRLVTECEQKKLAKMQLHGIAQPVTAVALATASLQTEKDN
# Summary of the method: as §1
# [4] = target: T4, ERG (Homo sapiens, UniProt P11308 1-479); conditions: protein: recombinant; tags: N-terminal GST; dsDNA, one strand shown
# T4 sequence: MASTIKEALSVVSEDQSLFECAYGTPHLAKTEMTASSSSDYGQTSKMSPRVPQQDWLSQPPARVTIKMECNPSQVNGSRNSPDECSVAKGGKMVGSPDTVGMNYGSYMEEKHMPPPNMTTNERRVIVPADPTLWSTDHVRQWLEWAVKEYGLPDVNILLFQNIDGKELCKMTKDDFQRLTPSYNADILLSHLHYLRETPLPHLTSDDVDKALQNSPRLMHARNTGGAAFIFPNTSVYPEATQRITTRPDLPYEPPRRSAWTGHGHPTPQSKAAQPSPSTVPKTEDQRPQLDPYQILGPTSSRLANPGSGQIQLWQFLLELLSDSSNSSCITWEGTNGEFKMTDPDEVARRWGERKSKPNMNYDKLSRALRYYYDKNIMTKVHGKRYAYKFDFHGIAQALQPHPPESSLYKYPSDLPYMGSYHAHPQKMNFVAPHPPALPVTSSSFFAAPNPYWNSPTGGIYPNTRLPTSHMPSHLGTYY
# Summary of the method: as §1
# [5] = target: ELF1 (Homo sapiens, UniProt P32519 1-619); conditions: protein: recombinant; tags: N-terminal GST; dsDNA, one strand shown
# Summary of the method: as §1
# [6] = target: T5, EHF (Homo sapiens, UniProt Q9NZC4 1-300); conditions: protein: recombinant; tags: N-terminal GST; dsDNA, one strand shown
# T5 sequence: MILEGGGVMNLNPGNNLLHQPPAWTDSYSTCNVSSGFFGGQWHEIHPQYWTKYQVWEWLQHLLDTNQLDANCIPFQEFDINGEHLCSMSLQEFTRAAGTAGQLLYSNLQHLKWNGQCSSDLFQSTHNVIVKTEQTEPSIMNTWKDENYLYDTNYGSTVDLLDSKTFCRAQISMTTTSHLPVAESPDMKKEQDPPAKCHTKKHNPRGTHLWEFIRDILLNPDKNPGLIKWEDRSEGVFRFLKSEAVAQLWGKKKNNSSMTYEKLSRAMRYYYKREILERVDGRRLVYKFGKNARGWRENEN
# Summary of the method: as §1
# [7] = target: SPI1 (Homo sapiens, UniProt P17947 1-270); conditions: protein: recombinant; tags: N-terminal GST; dsDNA, one strand shown
# Summary of the method: as §1
# [8] = target: SPIB (Homo sapiens, UniProt Q01892 1-262); conditions: protein: recombinant; tags: N-terminal GST; dsDNA, one strand shown
# Summary of the method: as §1
# [9] = target: T6, ELK3 (Homo sapiens, UniProt P41970 1-407); conditions: protein: recombinant; tags: N-terminal GST; dsDNA, one strand shown
# T6 sequence: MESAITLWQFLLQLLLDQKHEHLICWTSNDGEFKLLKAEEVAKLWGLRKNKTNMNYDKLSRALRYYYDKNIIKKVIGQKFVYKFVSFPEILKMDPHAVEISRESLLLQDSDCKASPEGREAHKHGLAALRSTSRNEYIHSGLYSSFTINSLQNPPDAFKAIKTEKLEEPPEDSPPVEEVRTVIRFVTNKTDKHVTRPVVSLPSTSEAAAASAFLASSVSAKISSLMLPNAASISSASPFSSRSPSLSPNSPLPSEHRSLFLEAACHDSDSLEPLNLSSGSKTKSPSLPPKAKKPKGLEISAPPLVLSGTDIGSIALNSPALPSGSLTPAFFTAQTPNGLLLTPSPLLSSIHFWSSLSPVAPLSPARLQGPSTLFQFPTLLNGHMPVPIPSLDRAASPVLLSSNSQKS
# Summary of the method: as §1
# [10] = target: T7, FEV (Homo sapiens, UniProt Q99581 1-238); conditions: protein: recombinant; tags: N-terminal GST; dsDNA, one strand shown
# T7 sequence: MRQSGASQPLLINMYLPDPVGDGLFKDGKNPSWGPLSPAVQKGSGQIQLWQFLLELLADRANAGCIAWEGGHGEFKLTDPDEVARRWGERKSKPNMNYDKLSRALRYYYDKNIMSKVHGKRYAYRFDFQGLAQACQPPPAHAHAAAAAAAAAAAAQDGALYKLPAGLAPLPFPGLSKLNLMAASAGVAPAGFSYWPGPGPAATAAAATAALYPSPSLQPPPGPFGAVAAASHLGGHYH
# Summary of the method: as §1
# [11] = target: ETV5 (Homo sapiens, UniProt P41161 1-510); conditions: protein: recombinant; tags: N-terminal GST; dsDNA, one strand shown
# Summary of the method: as §1
# [12] = target: HSF1 (Homo sapiens, UniProt Q00613 1-529); conditions: protein: recombinant; tags: N-terminal GST; chain copies: 3; dsDNA, one strand shown
# Summary of the method: as §1
# [13] = target: T8, SPIC (Homo sapiens, UniProt Q8N5J4 1-248); conditions: protein: recombinant; tags: N-terminal GST; dsDNA, one strand shown
# T8 sequence: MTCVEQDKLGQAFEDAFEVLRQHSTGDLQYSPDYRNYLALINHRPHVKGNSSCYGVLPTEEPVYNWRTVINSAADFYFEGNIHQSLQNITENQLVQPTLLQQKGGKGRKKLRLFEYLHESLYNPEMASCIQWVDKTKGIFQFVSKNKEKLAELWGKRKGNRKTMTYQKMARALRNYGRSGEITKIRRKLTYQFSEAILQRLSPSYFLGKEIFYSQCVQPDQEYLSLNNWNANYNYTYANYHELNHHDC
# Summary of the method: as §1
# [14] = target: ELF4 (Homo sapiens, UniProt Q99607 1-663); conditions: protein: recombinant; tags: N-terminal GST; dsDNA, one strand shown
# Summary of the method: as §1
# [15] = target: T9, ELK4 (Homo sapiens, UniProt P28324-2 1-405); conditions: protein: recombinant; tags: N-terminal GST; dsDNA, one strand shown
# T9 sequence: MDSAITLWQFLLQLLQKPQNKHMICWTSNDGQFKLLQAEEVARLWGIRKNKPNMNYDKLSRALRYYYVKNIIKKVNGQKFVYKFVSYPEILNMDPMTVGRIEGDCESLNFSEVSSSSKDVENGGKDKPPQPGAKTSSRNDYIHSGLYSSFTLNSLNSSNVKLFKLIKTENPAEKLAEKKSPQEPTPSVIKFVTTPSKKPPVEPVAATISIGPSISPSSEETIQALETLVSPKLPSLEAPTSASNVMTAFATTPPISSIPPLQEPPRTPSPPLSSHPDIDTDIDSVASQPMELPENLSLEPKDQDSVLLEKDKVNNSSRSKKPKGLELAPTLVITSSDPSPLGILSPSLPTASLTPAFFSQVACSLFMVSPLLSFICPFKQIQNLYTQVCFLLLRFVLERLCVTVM
# Summary of the method: as §1
# [16] = target: T10, ETV2 (Homo sapiens, UniProt O00321 1-342); conditions: protein: recombinant; tags: N-terminal GST; dsDNA, one strand shown
# T10 sequence: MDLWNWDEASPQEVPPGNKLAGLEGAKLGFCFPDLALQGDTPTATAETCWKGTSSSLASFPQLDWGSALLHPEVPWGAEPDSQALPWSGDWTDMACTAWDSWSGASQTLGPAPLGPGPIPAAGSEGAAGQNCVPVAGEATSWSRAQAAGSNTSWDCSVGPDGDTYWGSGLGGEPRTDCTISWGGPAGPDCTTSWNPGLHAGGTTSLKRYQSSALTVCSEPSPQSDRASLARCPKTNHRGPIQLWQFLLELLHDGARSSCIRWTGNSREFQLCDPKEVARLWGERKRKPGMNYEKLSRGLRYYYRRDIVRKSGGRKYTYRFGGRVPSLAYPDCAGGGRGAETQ
# Summary of the method: as §1
# [17] = target: T11, ELF3 (Homo sapiens, UniProt P78545 1-371); conditions: protein: recombinant; tags: N-terminal GST; dsDNA, one strand shown
# T11 sequence: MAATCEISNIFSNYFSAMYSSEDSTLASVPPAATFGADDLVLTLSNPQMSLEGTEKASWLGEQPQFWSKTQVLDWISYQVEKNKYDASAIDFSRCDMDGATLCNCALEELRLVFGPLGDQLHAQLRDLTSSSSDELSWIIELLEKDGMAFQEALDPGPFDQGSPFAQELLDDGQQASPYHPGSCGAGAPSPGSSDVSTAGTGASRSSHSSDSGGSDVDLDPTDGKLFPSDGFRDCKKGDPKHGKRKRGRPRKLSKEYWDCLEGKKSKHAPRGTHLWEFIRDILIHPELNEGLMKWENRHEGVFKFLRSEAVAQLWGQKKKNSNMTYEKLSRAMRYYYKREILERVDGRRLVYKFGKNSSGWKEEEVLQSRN
# Summary of the method: as §1
# [18] = target: CRX (Homo sapiens, UniProt O43186 1-299); conditions: protein: recombinant; tags: N-terminal GST; dsDNA, one strand shown
# Summary of the method: as §1
# [19] = target: ETV1 (Homo sapiens, UniProt P50549 1-477); conditions: protein: recombinant; tags: N-terminal GST; dsDNA, one strand shown
# Summary of the method: as §1
# Sequence of ELF4 (Q99607 whole entry): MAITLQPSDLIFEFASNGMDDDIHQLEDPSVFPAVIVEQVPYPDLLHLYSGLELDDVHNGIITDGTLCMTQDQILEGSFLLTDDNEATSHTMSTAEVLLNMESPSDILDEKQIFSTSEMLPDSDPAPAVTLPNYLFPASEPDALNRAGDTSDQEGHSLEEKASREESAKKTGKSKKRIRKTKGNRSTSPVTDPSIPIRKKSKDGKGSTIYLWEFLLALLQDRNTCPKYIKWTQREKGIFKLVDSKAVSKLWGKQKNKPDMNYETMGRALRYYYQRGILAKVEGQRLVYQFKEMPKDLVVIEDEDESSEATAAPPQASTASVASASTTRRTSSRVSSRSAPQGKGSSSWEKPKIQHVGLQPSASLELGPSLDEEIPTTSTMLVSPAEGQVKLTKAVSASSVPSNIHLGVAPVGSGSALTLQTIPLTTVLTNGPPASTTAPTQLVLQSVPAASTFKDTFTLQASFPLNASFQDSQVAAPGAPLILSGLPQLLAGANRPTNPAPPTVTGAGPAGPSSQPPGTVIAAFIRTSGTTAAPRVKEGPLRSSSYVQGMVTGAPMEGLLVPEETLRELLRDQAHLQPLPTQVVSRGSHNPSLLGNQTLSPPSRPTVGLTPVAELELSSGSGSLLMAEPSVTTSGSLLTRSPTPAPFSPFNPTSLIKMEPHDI
# Sequence of ELF1 (P32519 whole entry): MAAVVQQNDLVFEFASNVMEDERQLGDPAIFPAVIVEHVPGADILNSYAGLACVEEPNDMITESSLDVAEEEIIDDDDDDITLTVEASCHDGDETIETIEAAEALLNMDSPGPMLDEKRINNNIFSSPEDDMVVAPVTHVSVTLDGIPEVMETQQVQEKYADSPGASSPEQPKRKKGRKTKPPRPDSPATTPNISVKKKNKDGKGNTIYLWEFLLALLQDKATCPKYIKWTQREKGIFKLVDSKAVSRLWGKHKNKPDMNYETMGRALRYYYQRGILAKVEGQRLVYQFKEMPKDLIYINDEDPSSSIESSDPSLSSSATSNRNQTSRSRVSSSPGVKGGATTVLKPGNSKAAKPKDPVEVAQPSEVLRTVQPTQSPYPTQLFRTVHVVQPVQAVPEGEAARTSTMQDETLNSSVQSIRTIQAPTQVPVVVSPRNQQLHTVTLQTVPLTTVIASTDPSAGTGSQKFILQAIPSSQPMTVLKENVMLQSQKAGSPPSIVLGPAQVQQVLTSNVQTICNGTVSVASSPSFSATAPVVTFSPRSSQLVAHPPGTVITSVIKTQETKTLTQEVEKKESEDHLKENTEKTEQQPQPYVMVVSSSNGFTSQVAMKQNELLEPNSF
# Sequence of ETV1 (P50549 whole entry): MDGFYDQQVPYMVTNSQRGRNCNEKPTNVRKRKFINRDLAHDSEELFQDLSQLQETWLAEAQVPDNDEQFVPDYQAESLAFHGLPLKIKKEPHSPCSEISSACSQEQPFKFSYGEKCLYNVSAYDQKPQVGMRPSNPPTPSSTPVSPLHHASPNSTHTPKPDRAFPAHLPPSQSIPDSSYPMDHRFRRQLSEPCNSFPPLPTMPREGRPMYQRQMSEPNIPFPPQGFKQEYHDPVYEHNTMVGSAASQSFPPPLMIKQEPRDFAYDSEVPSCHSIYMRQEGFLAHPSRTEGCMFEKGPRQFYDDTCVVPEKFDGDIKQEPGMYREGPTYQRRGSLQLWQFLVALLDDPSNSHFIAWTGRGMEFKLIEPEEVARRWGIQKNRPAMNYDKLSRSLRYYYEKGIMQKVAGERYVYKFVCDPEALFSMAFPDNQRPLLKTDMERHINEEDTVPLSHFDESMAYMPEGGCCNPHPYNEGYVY
# Sequence of ETV5 (P41161 whole entry): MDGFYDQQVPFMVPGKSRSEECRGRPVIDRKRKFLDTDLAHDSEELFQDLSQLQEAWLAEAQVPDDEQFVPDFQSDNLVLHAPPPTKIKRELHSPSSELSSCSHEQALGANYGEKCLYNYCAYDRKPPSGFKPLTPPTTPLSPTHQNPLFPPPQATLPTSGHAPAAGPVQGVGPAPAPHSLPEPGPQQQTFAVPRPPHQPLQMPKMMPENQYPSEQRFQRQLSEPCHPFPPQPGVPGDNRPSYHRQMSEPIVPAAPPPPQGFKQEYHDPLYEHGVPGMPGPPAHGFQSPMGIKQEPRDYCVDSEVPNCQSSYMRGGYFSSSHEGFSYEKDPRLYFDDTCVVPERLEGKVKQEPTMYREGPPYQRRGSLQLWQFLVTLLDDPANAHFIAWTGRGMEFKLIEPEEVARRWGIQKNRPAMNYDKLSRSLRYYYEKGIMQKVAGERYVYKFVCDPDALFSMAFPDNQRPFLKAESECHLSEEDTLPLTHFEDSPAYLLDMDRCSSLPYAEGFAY
# Sequence of SPIB (Q01892 whole entry): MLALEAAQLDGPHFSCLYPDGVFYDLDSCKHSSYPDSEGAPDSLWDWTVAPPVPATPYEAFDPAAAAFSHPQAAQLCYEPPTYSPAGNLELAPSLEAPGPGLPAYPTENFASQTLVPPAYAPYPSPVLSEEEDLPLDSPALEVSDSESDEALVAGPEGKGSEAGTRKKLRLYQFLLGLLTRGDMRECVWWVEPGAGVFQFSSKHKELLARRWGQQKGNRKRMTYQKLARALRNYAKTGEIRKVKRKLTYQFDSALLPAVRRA
# Sequence of CRX (O43186 whole entry): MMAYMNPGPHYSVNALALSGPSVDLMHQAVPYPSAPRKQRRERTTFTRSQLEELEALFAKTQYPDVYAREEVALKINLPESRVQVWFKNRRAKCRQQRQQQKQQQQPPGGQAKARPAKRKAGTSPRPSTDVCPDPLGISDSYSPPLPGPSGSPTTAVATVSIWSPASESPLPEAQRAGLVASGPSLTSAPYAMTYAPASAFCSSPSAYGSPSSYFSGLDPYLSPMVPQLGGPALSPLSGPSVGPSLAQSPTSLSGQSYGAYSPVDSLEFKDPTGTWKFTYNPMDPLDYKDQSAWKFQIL
# Sequence of HSF1 (Q00613 whole entry): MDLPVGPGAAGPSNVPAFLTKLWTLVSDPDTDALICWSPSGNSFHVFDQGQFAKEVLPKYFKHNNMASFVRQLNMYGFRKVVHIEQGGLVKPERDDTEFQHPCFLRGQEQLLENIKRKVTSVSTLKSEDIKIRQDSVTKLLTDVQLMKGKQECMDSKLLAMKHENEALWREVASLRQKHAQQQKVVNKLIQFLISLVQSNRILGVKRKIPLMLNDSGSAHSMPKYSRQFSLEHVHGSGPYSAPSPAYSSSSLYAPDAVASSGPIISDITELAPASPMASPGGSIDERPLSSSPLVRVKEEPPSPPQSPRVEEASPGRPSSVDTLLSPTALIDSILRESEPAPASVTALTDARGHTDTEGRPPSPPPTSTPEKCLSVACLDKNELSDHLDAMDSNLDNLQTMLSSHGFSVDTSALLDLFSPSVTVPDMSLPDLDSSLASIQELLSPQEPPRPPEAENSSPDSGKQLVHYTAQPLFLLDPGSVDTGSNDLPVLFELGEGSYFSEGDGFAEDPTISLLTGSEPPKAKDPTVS
sequence,measurement,setting,value
TACGCT,binding signal,[1],"1.3 fold enrichment (6-mer frequency, TF over GST control)"
same,binding signal,[2],"1.26 fold enrichment (6-mer frequency, TF over GST control)"
same,binding signal,[3],"1.4 fold enrichment (6-mer frequency, TF over GST control)"
same,binding signal,[4],"1.34 fold enrichment (6-mer frequency, TF over GST control)"
same,binding signal,[5],"1.34 fold enrichment (6-mer frequency, TF over GST control)"
same,binding signal,[6],"1.25 fold enrichment (6-mer frequency, TF over GST control)"
same,binding signal,[7],"1.31 fold enrichment (6-mer frequency, TF over GST control)"
same,binding signal,[8],"1.18 fold enrichment (6-mer frequency, TF over GST control)"
same,binding signal,[9],"1.36 fold enrichment (6-mer frequency, TF over GST control)"
same,binding signal,[10],"1.32 fold enrichment (6-mer frequency, TF over GST control)"
same,binding signal,[11],"1.3 fold enrichment (6-mer frequency, TF over GST control)"
same,binding signal,[12],"1.28 fold enrichment (6-mer frequency, TF over GST control)"
same,binding signal,[13],"1.21 fold enrichment (6-mer frequency, TF over GST control)"
same,binding signal,[14],"1.39 fold enrichment (6-mer frequency, TF over GST control)"
same,binding signal,[15],"1.26 fold enrichment (6-mer frequency, TF over GST control)"
same,binding signal,[16],"1.23 fold enrichment (6-mer frequency, TF over GST control)"
same,binding signal,[17],"1.29 fold enrichment (6-mer frequency, TF over GST control)"
same,binding signal,[18],"1.48 fold enrichment (6-mer frequency, TF over GST control)"
same,binding signal,[19],"1.25 fold enrichment (6-mer frequency, TF over GST control)"
